# How the values were obtained:
# Assay in all cases: PBM binding z-score (relative to random genomic background probes); higher = stronger binding; sequences stand for … in GC…GCGATTGACAGCGTAGAATGAAGG
# [1] = test system: PPARg:RXRa DBDmut IVT, anti-RXR (DBD mutation: RXRa K156A/R161A, NR concentration 270 nM, RXRa partner concentration 90 nM)
# Procedure, shortened: (§1)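 Ligand-free nuclear receptor dimers were applied to custom Agilent 4×180K protein-binding microarrays whose double-stranded probes carried direct-repeat seeds, single-nucleotide variants, half-site ablations and random human genomic background sequences in 34-nt variable regions. Incubation lasted 1 h. Binding z-scores were computed against the random background probes from regression-normalized fluorescence.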
# [2] = test system: PPARg:RXRa IVT, anti-PPARg (NR concentration 270 nM, RXRa partner concentration 90 nM)
# Procedure, shortened: as §1
# [3] = test system: PPARg DBDmut:RXRa IVT, anti-PPARg (DBD mutation: PPARg1 K132A/R137A, NR concentration 270 nM, RXRa partner concentration 90 nM)
# Procedure, shortened: as §1
# [4] = test system: PPARg DBDmut IVT, anti-PPARg (DBD mutation: PPARg1 K132A/R137A, NR concentration 270 nM)
# Procedure, shortened: as §1
# [5] = test system: PPARg homodimer (NR concentration 180 nM)
# Procedure, shortened: as §1
# [6] = test system: PXR:RXRa (NR concentration 270 nM, RXRa partner concentration 90 nM)
# Procedure, shortened: as §1
# [7] = test system: PXR homodimer (NR concentration 270 nM)
# Procedure, shortened: as §1
# [8] = test system: RARa:RXR (NR concentration 270 nM, RXRa partner concentration 90 nM)
# Procedure, shortened: as §1
# [9] = test system: RARa homodimer (NR concentration 270 nM)
# Procedure, shortened: as §1
# [10] = test system: RARb:RXRa (NR concentration 270 nM, RXRa partner concentration 90 nM)
# Procedure, shortened: as §1
# [11] = test system: RARb homodimer (NR concentration 270 nM)
# Procedure, shortened: as §1
# [12] = test system: RARg:RXRa (NR concentration 270 nM, RXRa partner concentration 90 nM)
# Procedure, shortened: as §1
# [13] = test system: RARg homodimer (NR concentration 270 nM)
# Procedure, shortened: as §1
# [14] = test system: RXRa DBDmut IVT, anti-RXR (DBD mutation: RXRa K156A/R161A, NR concentration 90 nM)
# Procedure, shortened: as §1
# [15] = test system: RXRa homodimer (NR concentration 180 nM)
# Procedure, shortened: as §1
# [16] = test system: THRa:RXRa (NR concentration 90 nM, RXRa partner concentration 90 nM)
# Procedure, shortened: as §1
# [17] = test system: THRa homodimer (NR concentration 90 nM)
# Procedure, shortened: as §1
# [18] = test system: VDR homodimer (NR concentration 270 nM)
# Procedure, shortened: as §1
Sequence,PBM binding z-score [1],PBM binding z-score [2],PBM binding z-score [3],PBM binding z-score [4],PBM binding z-score [5],PBM binding z-score [6],PBM binding z-score [7],PBM binding z-score [8],PBM binding z-score [9],PBM binding z-score [10],PBM binding z-score [11],PBM binding z-score [12],PBM binding z-score [13],PBM binding z-score [14],PBM binding z-score [15],PBM binding z-score [16],PBM binding z-score [17],PBM binding z-score [18]
TCTCGGAGCACACGAAGGTCAGAGCTTTCCAGAG,0.43,0.198,-0.909,-1.03,0.396,1.12,-1.04,1.49,-1.5,2.39,2.66,2.84,1.83,-0.242,1.7,1.35,-0.853,-0.73
GCTGCTAGGTCAACTGATGGTCCGCTAAAGCTCG,4.62,3.92,-0.331,-0.853,0.857,0.939,-0.584,2.05,-0.897,4.04,3.41,4.2,5.3,1.53,2.8,2.73,1.26,0.106
AGAACGAGGGCACGCTGAGTTGCTAGCAGAGTAG,4.16,3.97,-0.0983,-0.499,-0.0627,0.539,-0.605,0.617,-0.905,2.43,0.875,1.48,1.95,1.69,1.1,1.51,-0.328,1.42
ACAAGCAGGCCAAGGGTCACTCAAGATTAGTCCG,1.27,3.95,0.299,-0.852,2.21,3.26,-0.154,4.08,0.779,3.47,3.85,4.28,4.23,0.479,4.21,2.67,0.327,0.958
ACAGACAGGTGATGAAGGTAGCTCAGGCTATCAT,0.00476,-0.161,-0.42,-0.376,-1.11,-0.38,0.0281,-0.246,0.11,0.0595,-0.243,-0.0777,0.295,-0.263,0.147,0.294,-0.392,-0.696
CGAACTAGGTTAGAACAGGACAGTGAAGGATGAT,5.02,4.21,0.977,0.101,0.487,-0.0109,-0.256,0.212,-0.0731,0.527,0.456,0.384,0.607,0.0179,0.171,1.92,-0.166,-0.137
ACTAGTTTGTCAGCTGAGGTCACACACAATTCGG,1.11,2.31,0.92,1.54,2.72,4.87,2.34,4.4,1.24,3.28,3.94,3.85,3.7,1.98,4.13,4.42,5.24,3.53
GCAGACAGATGAAACGCAGGTAACTCAGGGTGGC,-0.362,-0.767,-1.03,-0.761,-1.19,-0.681,-0.52,-0.161,-0.884,-1.1,-0.914,-0.366,-0.316,-0.516,-0.162,0.473,-1.03,-0.594
GCTATTAGTTGAAACGGCAACCGAATGATTCTCG,0.254,-0.276,-0.0416,-0.0923,0.137,-0.267,0.122,-0.411,-0.177,-0.226,-0.548,-0.122,-0.103,0.644,-0.226,-0.488,-0.463,-0.198
TGTCAAAGTTCAAAGGTAACGTACGTATCCACAC,0.385,4.52,2.01,1.18,3.53,5.63,3,6.3,1.11,4.92,3.77,6.34,5.94,4.49,6.98,2.98,0.0494,4.29
TCATATAGGTAAATGCTAGGTGAATGTCCGATCT,3.97,2.57,0.725,1.15,0.769,0.548,0.635,1.02,1.27,0.461,0.278,0.529,0.626,1.46,0.893,1.49,0.604,0.143
GCTACTGGGGCAAAGCAGGTTACCATAAGGTTGG,6.4,5.54,0.032,-0.0829,0.182,0.319,-0.456,0.495,-0.534,1.12,1.16,0.343,0.791,0.0265,0.261,2.75,0.258,-0.451
AGAAAGAGGTTATTAAGATCAGGGAATTGCGGTC,1.7,1.4,0.63,0.0238,1.2,1.38,0.96,1.93,1.28,1.97,1.12,1.78,1.29,1.26,2.21,1.39,0.443,0.737
GCGACTGGCGCAAAGCAGGTTACCATAAGGTTGG,-0.223,-0.321,-1.05,-1.11,-0.736,-0.34,-0.486,-0.0579,-0.958,-0.386,-0.0806,-0.27,-0.774,-0.791,-0.0574,0.636,-0.543,-0.861
ATCTCTAGGTAAAAGTTCAGTGAATCCCGAGGAT,1.99,3.82,1.42,1.8,1.4,2.14,1.95,1.64,0.604,2.42,2.42,1.68,2.06,0.516,1.54,1.24,0.375,1.7
